For assay [1], the target named is Paired box protein Pax-6 (Homo sapiens) (UniProt P26367). The assay can be described thus: ATG_Pax6_CIS: Attagene CIS-FACTORIAL HepG2 Assay for human Paired Box 6 (PAX6) (AID 2282956). The note with it: HepG2 CIS-FACTORIAL PAX6 reporter transcription, RNA readout; actives raise or lower the signal. Put shortly: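 Transient MRTU transfection of HepG2 → compound exposure 24 h → TriZol RNA, oligo(dT) RT → PCR, 6-FAM primer extension, HpaI cut → capillary electrophoresis; activity fitted both directions against DMSO.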

A short description of assay [2]: ATG_PXRE_CIS: Attagene CIS-FACTORIAL HepG2 Assay for human Pregnane X Receptor Element (PXRE) (AID 2282957). The note with it: HepG2 Attagene CIS-FACTORIAL PXRE reporter, mRNA; actives raise or lower the signal. The method in brief: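 Transiently transfected HepG2 cells were dosed and incubated for 24 h. RNA was then isolated, DNase-treated, reverse-transcribed and reporter sequences amplified. Labeled, HpaI-digested fragments were quantified by capillary electrophoresis against DMSO.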

Assay [3] in a line: ATG_PPRE_CIS: Attagene CIS-FACTORIAL HepG2 Assay for human Peroxisome Proliferator-activated Response Element (PPRE) (AID 2282958). The conditions noted are these: HepG2 PPRE cis-element reporter, Attagene transcription factor profiling; actives raise or lower the signal. The method in brief: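 Read-out: fluorescent reporter mRNA fragments resolved by capillary electrophoresis after RT-PCR. HepG2 cells carried transiently transfected PPRE-driven cis reporter constructs and were dosed for 24 h; gain or loss of signal fitted relative to DMSO.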

Assay [4] is described as follows: ATG_RORE_CIS: Attagene CIS-FACTORIAL HepG2 Assay for human RAR-related Orphan Receptor Element (RORE) (AID 2282959). The conditions noted are these: HepG2 Attagene cis-factorial RORE reporter, mRNA; actives raise or lower the signal. The method in brief: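 Readout: fluorescent reporter mRNA by RT-PCR plus capillary electrophoresis, 24 h after dosing transfected HepG2 cells. Endogenous transcription factor activity on a cis promoter element is measured. Gain or loss of signal fitted against DMSO.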

The nature of assay [5]: ATG_Sox_CIS: Attagene CIS-FACTORIAL HepG2 Assay for human SRY-box transcription factor (SOX) (AID 2282960). The conditions noted are these: HepG2 Attagene cis-factorial SOX reporter, mRNA; actives raise or lower the signal. Put shortly:
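Read-out: fluorescent RT-PCR products of SOX1-linked reporter transcripts resolved by capillary electrophoresis, fitted bidirectionally against DMSO. Transiently transfected HepG2 cells, 24 h after chemical exposure, endogenous transcription factor activity.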

In assay [6] the target is Transcription factor Sp1 (Homo sapiens) (UniProt P08047). The assay can be described thus: ATG_Sp1_CIS: Attagene CIS-FACTORIAL HepG2 Assay for human Specificity Protein 1 (Sp1) (AID 2282961). The conditions noted are these: HepG2 Sp1 cis-reporter transcription, actives raise or lower the signal. The method in brief:
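Read-out: fluorescence of 6-FAM-labeled, HpaI-digested RT-PCR products separated by capillary electrophoresis. HepG2 cells carried transfected cis-element reporter units and were exposed to chemicals for 24 h; gain or loss of signal fitted relative to DMSO.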

A short description of assay [7]: ATG_SREBP_CIS: Attagene CIS-FACTORIAL HepG2 Assay for human Sterol Regulatory Element Binding (SREBP) (AID 2282962). The conditions noted are these: HepG2 Attagene cis-factorial SREBP reporter, mRNA; actives raise or lower the signal. The method in brief: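 Transfected HepG2 (cis-regulated reporter library, endogenous TFs) → compound 24 h → total RNA → oligo(dT) RT → reporter-specific PCR → FAM primer extension, HpaI cut → CE fluorescence. Fit bidirectional vs DMSO.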

The target of assay [8] is Signal transducer and activator of transcription 3 (Homo sapiens) (UniProt P40763). The assay can be described thus: ATG_STAT3_CIS: Attagene CIS-FACTORIAL HepG2 Assay for human Signal Transducer and Activator of Transcription 3 (STAT3) (AID 2282963). The conditions noted are these: HepG2, Attagene cis-factorial STAT3 reporter transcription; actives raise or lower the signal. Put shortly:
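After a 24 h compound incubation, total RNA from MRTU-transfected HepG2 cells was converted to cDNA and reporter sequences PCR-amplified, labelled and profiled by capillary electrophoresis. Gain and loss of signal were referenced to DMSO.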

Assay [9] is described as follows: ATG_TA_CIS: Attagene CIS-FACTORIAL HepG2 Assay for human TA Basal Promoter (AID 2282964). The conditions noted are these: HepG2 Attagene CIS-factorial TA basal promoter reporter; actives raise or lower the signal. Put shortly:
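Fluorescence from labelled RT-PCR reporter fragments, separated by capillary electrophoresis, gives the signal. Cells: HepG2 transiently carrying multiple reporter units, 24 h chemical dosing. Gain or loss relative to DMSO.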

Assay [10] in a line: ATG_TCF_b_cat_CIS: Attagene CIS-FACTORIAL HepG2 Assay for human T-Cell-Factor with beta-catenin (TCF/b-cat) (AID 2282965). The note with it: HepG2 TCF/beta-catenin cis-reporter transcription, actives raise or lower the signal. Put shortly:
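Measured: reporter mRNA in HepG2 transiently transfected with cis-promoter reporter units, 24 h after chemical addition. Fitting was bidirectional, DMSO as negative control.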

Assay [11] can be described thus: ATG_TAL_CIS: Attagene CIS-FACTORIAL HepG2 Assay for human TAL Basal Promoter (AID 2282966).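 Also: background control endpoint measuring basal TAL promoter reporter mRNA not a specific factor.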 The note with it: HepG2 Attagene cis-factorial TAL promoter reporter; actives raise or lower the signal. The method in brief:
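Readout: reporter mRNA, fluorescence by CE. System: HepG2, transient multi-reporter transfection, endogenous TF activity. Exposure: 24 h. Analysis: bidirectional, DMSO-normalized; background control.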

Assay [12] in a line: ATG_TGFb_CIS: Attagene CIS-FACTORIAL HepG2 Assay for human Transforming Growth Factor (TGF) (AID 2282967). The note with it: HepG2 Attagene CIS TGFb reporter, mRNA transcription; actives raise or lower the signal. The method in brief: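 Bidirectional fitting relative to DMSO gave the endpoint. Underlying data: reporter mRNA from HepG2 cells carrying transiently transfected cis-regulated reporter constructs, harvested 24 h after dosing and analyzed by RT-PCR and capillary electrophoresis.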

The nature of assay [13]: ATG_VDRE_CIS: Attagene CIS-FACTORIAL HepG2 Assay for human Vitamin D Receptor Element (VDRE) (AID 2282968). The note with it: HepG2 VDRE cis-reporter transcription, actives raise or lower the signal. The method in brief:
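In transiently transfected HepG2 liver cells, gain or loss of reporter mRNA after 24 h exposure is scored relative to DMSO, using fluorescence detection by capillary electrophoresis of RT-PCR products.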

Assay [14] has as its target Nuclear receptor subfamily 1 group I member 3 (Homo sapiens) (UniProt Q14994). The assay can be described thus: ATG_CAR_TRANS: Attagene TRANS-FACTORIAL HepG2 Assay for human Constitutive Androstane Receptor (CAR) (AID 2282969; active = hit-call score of the fitted dose curve at least 0.9, where 1 is the maximum;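 also: activators raise reporter mRNA above DMSO so AC50 marks induction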). The note with it: HepG2 Attagene TRANS-FACTORIAL CAR reporter. The method in brief:
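Readout is reporter mRNA induction, quantified by fluorescent primer extension and capillary electrophoresis after RT-PCR. Cells were HepG2 transiently carrying chimeric NR-Gal4 constructs with GAL4-UAS reporters, treated for 24 h; activity scored upward from DMSO.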

In assay [15] the target is Estrogen receptor (Homo sapiens) (UniProt P03372). Nature of the assay: ATG_ERa_TRANS: Attagene TRANS-FACTORIAL HepG2 Assay for human Estrogen Receptor alpha (ERa) (AID 2282970; active = hit-call score of the fitted dose curve at least 0.9, where 1 is the maximum). The conditions noted are these: HepG2 Attagene TRANS ERa GAL4 reporter, mRNA. Put shortly:
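Transactivation via ERa-Gal4 chimera in HepG2; 24 hour incubation; reporter mRNA detected by fluorescence RT-PCR and capillary electrophoresis.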

The target in assay [16] is X-box-binding protein 1 (Homo sapiens) (UniProt P17861). Nature of the assay: ATG_Xbp1_CIS: Attagene CIS-FACTORIAL HepG2 Assay for human X-box Binding Protein 1 (XBP1) (AID 2282972). The note with it: HepG2 XBP1 cis-element reporter, Attagene multiplex; actives raise or lower the signal. Put shortly:
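HepG2, transient MRTU transfection (cis-promoter driven), 24 h compound exposure. Total RNA → oligo(dT) RT → PCR → 6-FAM labeling → HpaI cut → CE. Bidirectional fit vs DMSO.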

Assay [17] is described as follows: ATG_M_19_TRANS: Attagene TRANS-FACTORIAL HepG2 Assay for M19 Transcription Factor (Internal Marker) (AID 2282974; active = hit-call score of the fitted dose curve at least 0.9, where 1 is the maximum). The conditions noted are these: HepG2 Attagene TRANS-FACTORIAL M19 internal marker reporter. The method in brief: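 24 h chemical exposure of transiently transfected HepG2 (MRTU library). RNA → oligo(dT) RT → PCR → 6-FAM labelling → HpaI cut → CE fluorescence. Positive-direction fit vs DMSO baseline; background internal-marker readout.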

Assay [18] deals with Steroid hormone receptor ERR1 (Homo sapiens) (UniProt P11474). Nature of the assay: ATG_ERRa_TRANS: Attagene TRANS-FACTORIAL HepG2 Assay for human Estrogen-Related Receptor alpha (ERRa) (AID 2282971; active = hit-call score of the fitted dose curve at least 0.9, where 1 is the maximum). The note with it: HepG2 Attagene TRANS reporter, ERRa transactivation. Put shortly: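 HepG2 cells were transiently transfected with multiple GAL4-UAS reporter units, then dosed with compound for 24 h. Total RNA was reverse-transcribed, reporter cDNA PCR-amplified and fluorescently labelled, and fragments resolved by capillary electrophoresis; induction was compared with DMSO.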

In assay [19] the target is Estrogen-related receptor gamma (Homo sapiens) (UniProt P62508). Nature of the assay: ATG_ERRg_TRANS: Attagene TRANS-FACTORIAL HepG2 Assay for human Estrogen-Related Receptor gamma (ERRg) (AID 2282977; active = hit-call score of the fitted dose curve at least 0.9, where 1 is the maximum;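 also: hits increase reporter signal over DMSO so potencies reflect activators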). The conditions noted are these: HepG2 Attagene TRANS reporter, ERRg transactivation. Put shortly: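 HepG2 cells transiently transfected with multiplexed GAL4-UAS reporter units and chimeric NR-Gal4 constructs were exposed to test chemicals for 24 h. Reporter mRNA was measured by RT-PCR, 6-FAM primer extension, HpaI digestion and capillary electrophoresis; gain-of-signal versus DMSO.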

Assay [20] can be described thus: ATG_GAL4_TRANS: Attagene TRANS-FACTORIAL HepG2 Assay for GAL4 (Internal Marker) (AID 2282976; active = hit-call score of the fitted dose curve at least 0.9, where 1 is the maximum). The note with it: HepG2 Attagene TRANS GAL4 internal marker reporter. The method in brief:
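Fluorescence from capillary electrophoresis of labelled RT-PCR products quantifies reporter mRNA induction after 24 h dosing of HepG2 cells carrying transfected GAL4-UAS reporter transcription units. Vehicle DMSO serves as baseline.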

Results filed as inconclusive are left out. Activity calls are given as the source filed them. The calls were made as follows, unless noted: active = hit-call score of the fitted dose curve at least 0.9, where 1 is the maximum; inactive = score below 0.9.

Signal transducer and activator of transcription 3 (Homo sapiens), sequence (P40763 whole entry, looked up): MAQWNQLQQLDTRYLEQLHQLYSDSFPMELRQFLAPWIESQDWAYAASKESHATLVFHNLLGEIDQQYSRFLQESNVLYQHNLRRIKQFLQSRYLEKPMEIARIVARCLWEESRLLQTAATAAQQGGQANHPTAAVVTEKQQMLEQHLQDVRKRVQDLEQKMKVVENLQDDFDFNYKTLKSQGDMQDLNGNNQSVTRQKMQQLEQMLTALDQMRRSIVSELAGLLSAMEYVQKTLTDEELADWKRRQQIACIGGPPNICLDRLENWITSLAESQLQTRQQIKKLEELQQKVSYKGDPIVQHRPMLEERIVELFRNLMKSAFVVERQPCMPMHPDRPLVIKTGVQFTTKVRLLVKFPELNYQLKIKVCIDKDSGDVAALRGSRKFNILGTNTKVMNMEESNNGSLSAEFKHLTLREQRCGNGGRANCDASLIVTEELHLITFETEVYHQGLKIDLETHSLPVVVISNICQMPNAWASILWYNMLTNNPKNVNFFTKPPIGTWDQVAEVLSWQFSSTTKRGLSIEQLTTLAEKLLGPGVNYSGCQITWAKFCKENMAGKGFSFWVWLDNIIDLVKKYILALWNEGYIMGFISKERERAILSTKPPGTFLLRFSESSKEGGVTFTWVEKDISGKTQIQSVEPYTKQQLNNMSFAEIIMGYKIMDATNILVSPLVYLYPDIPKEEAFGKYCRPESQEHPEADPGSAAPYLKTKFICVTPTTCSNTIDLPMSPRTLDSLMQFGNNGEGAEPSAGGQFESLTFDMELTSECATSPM
X-box-binding protein 1 (Homo sapiens), sequence (P17861 whole entry, looked up): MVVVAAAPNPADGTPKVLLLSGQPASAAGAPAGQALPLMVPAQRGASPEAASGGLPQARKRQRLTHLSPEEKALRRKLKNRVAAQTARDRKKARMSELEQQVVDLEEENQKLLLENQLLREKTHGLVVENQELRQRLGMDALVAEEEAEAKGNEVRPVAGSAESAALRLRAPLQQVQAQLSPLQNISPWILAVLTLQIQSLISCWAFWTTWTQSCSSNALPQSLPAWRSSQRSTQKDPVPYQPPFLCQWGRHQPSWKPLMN
Paired box protein Pax-6 (Homo sapiens), sequence (P26367 whole entry, looked up): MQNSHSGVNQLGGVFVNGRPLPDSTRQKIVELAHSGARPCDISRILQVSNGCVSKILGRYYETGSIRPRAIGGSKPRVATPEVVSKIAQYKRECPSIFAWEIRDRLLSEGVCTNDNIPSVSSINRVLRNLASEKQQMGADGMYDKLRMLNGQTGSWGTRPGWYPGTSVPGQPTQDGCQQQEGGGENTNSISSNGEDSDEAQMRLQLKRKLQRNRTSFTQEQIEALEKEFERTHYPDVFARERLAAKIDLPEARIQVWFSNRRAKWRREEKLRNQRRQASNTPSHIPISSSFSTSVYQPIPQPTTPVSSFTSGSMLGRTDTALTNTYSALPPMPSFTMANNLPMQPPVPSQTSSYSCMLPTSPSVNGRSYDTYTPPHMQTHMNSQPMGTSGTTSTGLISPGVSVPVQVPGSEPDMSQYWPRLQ
Estrogen receptor (Homo sapiens), sequence (P03372 whole entry, looked up, the tested form may be a part): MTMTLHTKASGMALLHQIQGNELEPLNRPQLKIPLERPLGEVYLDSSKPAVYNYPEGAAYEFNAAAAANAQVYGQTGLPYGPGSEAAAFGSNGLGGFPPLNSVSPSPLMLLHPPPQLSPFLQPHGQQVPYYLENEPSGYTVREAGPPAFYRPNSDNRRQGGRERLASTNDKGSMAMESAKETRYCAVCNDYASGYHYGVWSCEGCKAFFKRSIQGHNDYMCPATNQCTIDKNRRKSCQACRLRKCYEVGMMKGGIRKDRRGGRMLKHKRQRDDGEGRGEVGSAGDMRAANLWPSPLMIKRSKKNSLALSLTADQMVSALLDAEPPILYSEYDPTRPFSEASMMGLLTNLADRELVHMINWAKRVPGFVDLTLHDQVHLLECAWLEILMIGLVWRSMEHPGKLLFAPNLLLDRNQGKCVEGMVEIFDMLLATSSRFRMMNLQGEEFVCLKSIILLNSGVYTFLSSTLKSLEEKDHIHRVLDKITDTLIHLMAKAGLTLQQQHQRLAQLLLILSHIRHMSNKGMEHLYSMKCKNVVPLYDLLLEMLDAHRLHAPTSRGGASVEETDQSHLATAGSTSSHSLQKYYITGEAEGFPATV
Transcription factor Sp1 (Homo sapiens), sequence (P08047 whole entry, looked up): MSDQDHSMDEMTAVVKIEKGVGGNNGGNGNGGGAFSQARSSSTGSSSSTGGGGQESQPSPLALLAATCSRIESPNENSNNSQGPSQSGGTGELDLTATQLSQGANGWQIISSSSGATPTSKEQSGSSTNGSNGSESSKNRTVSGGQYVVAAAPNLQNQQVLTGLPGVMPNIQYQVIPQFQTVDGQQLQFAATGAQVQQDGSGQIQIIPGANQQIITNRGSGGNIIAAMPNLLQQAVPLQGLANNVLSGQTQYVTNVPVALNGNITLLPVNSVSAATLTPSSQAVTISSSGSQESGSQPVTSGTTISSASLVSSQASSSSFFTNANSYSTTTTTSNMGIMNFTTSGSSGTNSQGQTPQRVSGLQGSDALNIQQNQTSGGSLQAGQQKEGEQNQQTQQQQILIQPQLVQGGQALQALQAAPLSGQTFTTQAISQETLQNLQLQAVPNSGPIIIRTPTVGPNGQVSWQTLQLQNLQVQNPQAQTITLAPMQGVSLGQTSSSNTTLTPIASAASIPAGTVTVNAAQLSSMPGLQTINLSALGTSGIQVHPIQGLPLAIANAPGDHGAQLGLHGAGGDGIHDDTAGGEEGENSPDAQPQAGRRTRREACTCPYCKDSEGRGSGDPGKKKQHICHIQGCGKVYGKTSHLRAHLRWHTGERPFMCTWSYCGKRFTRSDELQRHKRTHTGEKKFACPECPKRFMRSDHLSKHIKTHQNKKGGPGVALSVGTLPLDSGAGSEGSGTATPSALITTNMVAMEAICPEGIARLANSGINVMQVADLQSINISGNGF
Nuclear receptor subfamily 1 group I member 3 (Homo sapiens), sequence (Q14994 whole entry, looked up, the tested form may be a part): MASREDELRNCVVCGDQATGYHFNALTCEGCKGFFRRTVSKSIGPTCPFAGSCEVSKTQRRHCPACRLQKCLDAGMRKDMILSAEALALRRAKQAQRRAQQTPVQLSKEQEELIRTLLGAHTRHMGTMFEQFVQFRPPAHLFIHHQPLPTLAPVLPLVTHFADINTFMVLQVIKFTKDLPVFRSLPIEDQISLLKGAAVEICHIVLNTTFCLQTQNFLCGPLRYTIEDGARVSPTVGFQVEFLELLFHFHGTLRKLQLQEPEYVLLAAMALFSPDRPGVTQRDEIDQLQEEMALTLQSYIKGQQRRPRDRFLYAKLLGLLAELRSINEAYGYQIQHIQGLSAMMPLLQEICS
Estrogen-related receptor gamma (Homo sapiens), sequence (P62508 whole entry, looked up, the tested form may be a part): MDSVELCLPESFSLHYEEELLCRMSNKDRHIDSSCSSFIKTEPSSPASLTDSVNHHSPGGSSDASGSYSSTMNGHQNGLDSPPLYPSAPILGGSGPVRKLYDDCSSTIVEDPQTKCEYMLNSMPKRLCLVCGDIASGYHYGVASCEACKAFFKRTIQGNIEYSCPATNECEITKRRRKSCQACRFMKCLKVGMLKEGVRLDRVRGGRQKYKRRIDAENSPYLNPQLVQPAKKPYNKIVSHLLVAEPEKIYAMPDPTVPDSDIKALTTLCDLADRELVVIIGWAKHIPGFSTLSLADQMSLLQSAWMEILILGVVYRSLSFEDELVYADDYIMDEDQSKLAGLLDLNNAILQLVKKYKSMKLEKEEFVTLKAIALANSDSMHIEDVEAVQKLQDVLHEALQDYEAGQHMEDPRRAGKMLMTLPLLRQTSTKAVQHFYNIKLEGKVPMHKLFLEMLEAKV
Steroid hormone receptor ERR1 (Homo sapiens), sequence (P11474 whole entry, looked up, the tested form may be a part): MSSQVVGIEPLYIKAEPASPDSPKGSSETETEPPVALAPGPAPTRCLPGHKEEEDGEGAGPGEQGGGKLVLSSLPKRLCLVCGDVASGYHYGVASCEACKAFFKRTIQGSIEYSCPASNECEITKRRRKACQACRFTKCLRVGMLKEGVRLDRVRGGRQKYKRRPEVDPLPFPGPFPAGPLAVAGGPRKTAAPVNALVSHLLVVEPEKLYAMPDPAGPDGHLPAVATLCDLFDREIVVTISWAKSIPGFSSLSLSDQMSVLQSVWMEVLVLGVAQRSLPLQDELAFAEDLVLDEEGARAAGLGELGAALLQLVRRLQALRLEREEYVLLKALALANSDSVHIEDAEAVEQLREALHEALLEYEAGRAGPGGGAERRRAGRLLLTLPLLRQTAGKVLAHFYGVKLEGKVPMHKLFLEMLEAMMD

Broadly, the AC50 is the midpoint of the concentration-response curve, whichever way the signal moves. Consider `N#CCc1ccc(Cl)cc1Cl`, for which the molecule was called inactive in assay [1], in assay [3], in assay [4], in [5], in [6] and in assay [7]. For the same molecule, the call in [8], in assay [9], in assay [10], in assay [11], in assay [12] and in assay [13] was inactive. Besides, the outcome in assay [14], in assay [15], in assay [16] and in assay [17] was inactive. In addition, the AC50 in assay [2] was 61.8 µM (active).
On to `CCC(C)OC(=O)c1ccc(O)cc1` (stereo not drawn), for which the call in [1], in assay [4], in assay [5], in assay [6], in assay [7] and in assay [8] was inactive. Also, the call in [9], in [10], in assay [11], in [12], in assay [14] and in assay [18] was inactive. The result in [16] and in assay [19] was inactive. The AC50 is 27.8 µM (active) in assay [2], 100 µM (active) in assay [3], 62.7 µM (active) in [13] and 750 nM (active) in [15].
For `CC1=CC[C@H]2C[C@@H]1C2(C)C`, the call in [1], in assay [2], in assay [3], in [4], in [5] and in assay [6] was inactive. Moreover, the call in assay [7], in assay [8], in assay [9], in assay [10], in assay [11] and in assay [12] was inactive. The molecule was called inactive in assay [13], in assay [15], in [17] and in [20].
Take `CCCCCCOc1cc(C)c(O)c(C)c1C`: the molecule was classed as inactive in assay [1], in assay [3], in assay [4], in assay [5], in assay [6] and in [7]. In addition, the result in [8], in assay [9], in [10], in assay [11], in [12] and in assay [14] was inactive. For the same molecule, the molecule was called inactive in assay [15], in assay [16] and in [19]. Further, the results for the AC50 in assay [2] and in [13] were 3.01 µM (active) and 9.58 µM (active), respectively.

Source of the values: PubChem BioAssay (EPA / NIEHS).
